Reference: PubChem BioAssay (EPA / NIEHS)
Records with an inconclusive call do not appear. The source made the active and inactive calls. How the source made its calls, unless noted: active means hit-call score of the fitted dose curve at least 0.9, where 1 is the maximum; inconclusive means response in the unintended direction; inactive means score below 0.9. Where a SMILES comes first, the peptide text is derived from it. [ ]: non-standard residue; d: D form. pGlu = O=C1CC[C@@H](C(=O)O)N1

Tests used:
[1] = TOX21_p53_BLA_p2_viability: Viability Assessment in the Tox21 HCT-116 p53 Agonism Beta-lactamase Assay, Phase 2 (AID 2283591);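 further: compound exposure lasted 16 h at 37 °C; actives lower the ATP signal meaning cytotoxicity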
In short: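 Cytotoxicity readout: CellTiter-Glo ATP luminescence, 30 min at room temperature, after the beta-lactamase read. Cells were HCT116 exposed 16 h at 37C to compounds pin-transferred at 217-fold dilution from DMSO stocks.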

[2] = molecular target: Cellular tumor antigen p53 (Homo sapiens) (UniProt P04637); assay: TOX21_p53_BLA_p3_ratio: Tox21 HCT-116 p53 Agonism Beta-lactamase Assay, Ratio, Phase 3 (AID 2283596)
Cellular tumor antigen p53 (Homo sapiens), sequence (P04637 whole entry, looked up): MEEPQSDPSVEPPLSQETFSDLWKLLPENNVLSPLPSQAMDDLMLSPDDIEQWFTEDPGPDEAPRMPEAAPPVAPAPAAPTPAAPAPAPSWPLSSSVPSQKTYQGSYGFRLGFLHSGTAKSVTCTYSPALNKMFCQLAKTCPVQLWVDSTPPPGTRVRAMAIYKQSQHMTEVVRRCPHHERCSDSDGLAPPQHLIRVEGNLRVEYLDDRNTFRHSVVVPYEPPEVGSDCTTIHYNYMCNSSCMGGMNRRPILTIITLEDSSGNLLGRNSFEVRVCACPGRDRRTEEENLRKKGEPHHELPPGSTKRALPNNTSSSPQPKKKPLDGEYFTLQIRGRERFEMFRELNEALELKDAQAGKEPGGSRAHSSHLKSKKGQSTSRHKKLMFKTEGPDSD
In short: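 HCT116 p53-bla cells (4000/well) given compound in DMSO (217-fold dilution) after 5 h, incubated 16 h at 37C. CCF4-AM substrate 2 h at room temperature; 460/530 nm emission ratio, gain fitted against DMSO.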

[3] = TOX21_p53_BLA_p5_viability: Viability Assessment in the Tox21 HCT-116 p53 Agonism Beta-lactamase Assay, Phase 5 (AID 2283600)
In short: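 After the 460/530 nm beta-lactamase measurement, the wells received an ATP-detection luciferase reagent; signal was read 30 min later at RT. Compound treatment lasted 16 h on cells pre-incubated 5 h post-seeding.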

[4] = molecular target: Cellular tumor antigen p53 (Homo sapiens) (UniProt P04637); assay: TOX21_p53_BLA_p4_ratio: Tox21 HCT-116 p53 Agonism Beta-lactamase Assay, Ratio, Phase 4 (AID 2283601)
In short: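 Signal is the blue/green (460nm/530nm) ratio of cleaved versus uncleaved CCF4-AM substrate, read after 2 h substrate loading. Cells were HCT116 carrying the p53-responsive beta-lactamase reporter, dosed 16 h at 37C, 5% CO2; CellTiter-Glo measured in parallel.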

[5] = TOX21_p53_BLA_p4_viability: Viability Assessment in the Tox21 HCT-116 p53 Agonism Beta-lactamase Assay, Phase 4 (AID 2283597);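 further: hits lower the luminescence signal meaning cytotoxicity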
In short: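 Following a 16 h exposure at 37C, the treated HCT116 wells were first read for the FRET ratio. They were then lysed with CellTiter-Glo, and ATP luminescence was recorded after 30 min at room temperature.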

[6] = molecular target: Cellular tumor antigen p53 (Homo sapiens) (UniProt P04637); assay: TOX21_p53_BLA_p5_ratio: Tox21 HCT-116 p53 Agonism Beta-lactamase Assay, Ratio, Phase 5 (AID 2283599)
In short: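 Beta-lactamase reporter ratio (blue 460 nm over green 530 nm, 405 nm excitation) after 2 h CCF4-AM loading, in HCT-116 cells exposed 16 h at 37 C to compounds pinned at 217-fold dilution. Increases relative to DMSO baseline scored.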

[7] = molecular target: Estrogen receptor (Homo sapiens) (UniProt P03372); assay: CCTE_Deisenroth_AIME_96WELL_LUC_Active: CCTE's 96-well Estrogen Receptor Transactivation Assay with AIME metabolic competence (ERTA luciferase; metabolism positive), Deisenroth Lab (AID 2284023)
Estrogen receptor (Homo sapiens), sequence (P03372 whole entry, looked up): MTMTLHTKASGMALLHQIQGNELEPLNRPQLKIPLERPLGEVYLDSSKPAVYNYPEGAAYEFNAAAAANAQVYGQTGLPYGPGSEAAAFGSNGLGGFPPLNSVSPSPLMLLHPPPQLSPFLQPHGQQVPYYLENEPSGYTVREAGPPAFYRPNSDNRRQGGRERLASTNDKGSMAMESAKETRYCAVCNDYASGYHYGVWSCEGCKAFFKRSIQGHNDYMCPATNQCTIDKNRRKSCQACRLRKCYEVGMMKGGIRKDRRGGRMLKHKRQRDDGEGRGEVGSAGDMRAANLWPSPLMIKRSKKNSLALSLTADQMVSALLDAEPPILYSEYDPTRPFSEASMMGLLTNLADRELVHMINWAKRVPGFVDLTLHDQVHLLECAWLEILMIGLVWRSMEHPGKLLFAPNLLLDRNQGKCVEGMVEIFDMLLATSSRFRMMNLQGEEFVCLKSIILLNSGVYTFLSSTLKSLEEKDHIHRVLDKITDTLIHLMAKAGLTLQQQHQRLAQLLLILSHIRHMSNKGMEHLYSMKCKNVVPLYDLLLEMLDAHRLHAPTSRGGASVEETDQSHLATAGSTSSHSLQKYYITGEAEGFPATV
In short: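 Chemicals pre-incubated 2 h with alginate-immobilized phenobarbital/beta-naphthoflavone-induced male Sprague Dawley rat liver S9, then medium transferred to VM7Luc4E2 cells for 24 h luciferase read-out. 10-point series 0.002 - 200 uM; fitted relative to 17beta-estradiol.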

[8] = molecular target: Estrogen receptor (Homo sapiens) (UniProt P03372); assay: CCTE_Deisenroth_AIME_96WELL_LUC_Inactive: CCTE's 96-well Estrogen Receptor Transactivation Assay without AIME metabolic competence (ERTA luciferase; metabolism negative), Deisenroth Lab (AID 2284025)
In short: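 VM7Luc4E2 breast cells, luciferase read 24 h after dosing with medium pre-incubated 2 h on alginate-water lids (metabolism negative). 10-point series 0.002–200 uM, single technical replicate, n≥4; fit relative to 17beta-estradiol.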

[9] = CCTE_Deisenroth_AIME_96WELL_CTox_Active: Cytotoxicity Assessment (CTOX) in CCTE's 96-well Estrogen Receptor Transactivation Assay with AIME metabolic competence (metabolism positive), Deisenroth Lab (AID 2284028)
In short: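 Chemicals (0.002–200 uM) were first incubated 2 h with alginate-immobilized phenobarbital/beta-naphthoflavone-induced male rat liver S9; conditioned medium then went onto VM7Luc4E2 cells for 24 h, with viability read by protease-substrate fluorescence, fitted bidirectionally.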

[10] = CCTE_Deisenroth_AIME_96WELL_CTox_Inactive: Cytotoxicity Assessment (CTOX) in CCTE's 96-well Estrogen Receptor Transactivation Assay without AIME metabolic competence (metabolism negative), Deisenroth Lab (AID 2284029)
In short: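 Chemicals (0.002 - 200 uM, 10 points) incubated 2 h with alginate-water microspheres (no S9), then medium moved onto VM7Luc4E2 cells for 24 h. Viability by protease-substrate cleavage to fluorescent probe; bidirectional fitting.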

[11] = CCTE_Harrill_HTTr_Viability_MCF7: CCTE's 6-hour Cell Viability Assessment for the High-Throughput Transcriptomics (HTTr) Platform, in MCF-7 cells cultured in DMEM + 10% fetal bovine serum, Harrill Lab (AID 2284010; active means hit-call score of the fitted dose curve at least 0.9, where 1 is the maximum; inactive means score below 0.9)
In short: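 MCF-7 cells in DMEM + 10% FBS, 384-well, exposed 6 h to an eight-point dilution series. Membrane integrity scored by high-content imaging of propidium iodide exclusion; bidirectional fit versus DMSO.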

[12] = CCTE_Harrill_HTTr_Apoptosis_MCF7: CCTE's 6-hour Apoptosis Assessment for the High-Throughput Transcriptomics (HTTr) Platform, in MCF-7 cells cultured in DMEM + 10% fetal bovine serum, Harrill Lab (AID 2284011; active means hit-call score of the fitted dose curve at least 0.9, where 1 is the maximum; inactive means score below 0.9)
In short: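 High-content imaging of CellEvent Caspase 3/7 Green signal follows a six-hour exposure, with eight concentrations per chemical. MCF-7 cells grown in DMEM plus 10% fetal bovine serum; activity fitted in both directions against DMSO.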

[13] = CCTE_Harrill_HTTr_CellCount_MCF7: CCTE's Cell Proliferation Assessment for the High-Throughput Transcriptomics (HTTr) Platform, Harrill Lab (AID 2284012);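 further: cells exposed to compound for six hours; intended direction is loss of nuclei count meaning fewer cells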
In short: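 MCF7 cells exposed 6 hours to an eight-point dilution series; Hoechst-stained nuclei counted by high-content imaging. Bidirectional curve fitting against DMSO baseline.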

Measured: AC50

CC(C(=O)O)c1ccc(/C=C2\CCCCC2=O)cc1 (stereo unspecified)
inactive: [1] | [2] | [3] | [4]

CC(C)(c1cc(Br)c(OCC(Br)CBr)c(Br)c1)c1cc(Br)c(OCC(Br)CBr)c(Br)c1 (stereo unspecified)
inactive: [1] | [5] | [6]

Cc1ccccc1C(N)=O
inactive: [1] | [2] | [3] | [4]

CC(C)(Sc1cc(C(C)(C)C)c(O)c(C(C)(C)C)c1)Sc1cc(C(C)(C)C)c(O)c(C(C)(C)C)c1
inactive: [1] | [5] | [6] | [3]

C(=C\c1ccccc1)/c1ccccc1
active: [7] 18 µM | [8] 44.6 µM
inactive: [1] | [2] | [3] | [9] | [10]

C1CCC2=NCCCN2CC1
inactive: [1] | [5] | [6] | [3]

N[C@@H](C(=O)N[C@@H]1C(=O)N2C(C(=O)O)=C(CSc3cn[nH]n3)CS[C@H]12)c1ccc(O)cc1
inactive: [1] | [5] | [6] | [3]

CCN(CC)CCc1nc(-c2ccccc2)no1
inactive: [1] | [2] | [6] | [4]

C[C@H](O)CN(C)C
inactive: [1] | [2] | [6] | [4]

c1cnc(N2CCN(Cc3ccc4c(c3)OCO4)CC2)nc1
inactive: [1] | [5]

CC(=O)Nc1ccc(C)c(Cl)c1
inactive: [1] | [5] | [6] | [3]

O=C(CCC1CCN(Cc2ccccc2)CC1)c1ccc2c(c1)NCCCC2
inactive: [1] | [5] | [6] | [3] | [4]

COc1ccc2c(c1)c(CC(=O)OCC(=O)O)c(C)n2C(=O)c1ccc(Cl)cc1
inactive: [1] | [5]

CN1C(CCl)Nc2cc(Cl)c(S(N)(=O)=O)cc2S1(=O)=O (stereo unspecified)
inactive: [1] | [5] | [6] | [4]

O=C(O)c1cc2ccccc2c(Cc2c(O)c(C(=O)O)cc3ccccc23)c1O
inactive: [1] | [5] | [6] | [3] | [4]

CC1(C)[C@@H](OC(=O)CCC(=O)O)CC[C@]2(C)[C@H]3C(=O)C=C4[C@@H]5C[C@@](C)(C(=O)O)CC[C@]5(C)CC[C@@]4(C)[C@]3(C)CC[C@@H]12
inactive: [1] | [6] | [3]

CC(C)CNCC(C)C
inactive: [1] | [6] | [3] | [4]

Cc1onc(-c2ccccc2)c1C(=O)N[C@@H]1C(=O)N2[C@@H]1SC(C)(C)[C@@H]2C(=O)O
inactive: [1] | [5] | [4]

Cc1ccc(C(C)NC(=O)[C@@H](NC(=O)OC(C)C)C(C)C)cc1 (stereo partly specified)
not listed: [2] | [7] | [8] | [9] | [10]
inactive: all other assays above

NCCCNCCCCNC(=O)C(O)NC(=O)CCCCCCN=C(N)N (stereo unspecified)
inactive: [1] | [6] | [3] | [4]

CC(=O)CC(c1ccc([N+](=O)[O-])cc1)c1c(O)c2ccccc2oc1=O (stereo unspecified)
inactive: [1] | [5] | [6] | [4]

Nc1ccc2c3c(cccc13)-c1ccccc1-2
inactive: [1] | [5] | [3]

O=C(O)c1c(Cl)cccc1Cl
inactive: [1] | [5] | [6] | [3] | [4]

CC(=O)Nc1cccc(C)c1
inactive: [1] | [5] | [3] | [4]

CN1C(C)(C)CCCC1(C)C
inactive: [1] | [6]

CNCCCN1c2ccccc2CCc2ccccc21
inactive: [1] | [5] | [3] | [4]

CC[C@H](C)[C@H](NC(=O)[C@H](Cc1ccccc1)NC(=O)[C@H](C)NC(=O)[C@H](CC(=O)O)NC(=O)[C@H](CCCCN)NC(=O)[C@H](CO)NC(=O)[C@@H]1CCCN1C(=O)[C@@H]1CCC(=O)N1)C(=O)NCC(=O)N[C@@H](CC(C)C)C(=O)N[C@@H](CCSC)C(N)=O ([pGlu]PSKDAFIGLM-NH2)
inactive: [1] | [6] | [3] | [4]

NC(=S)Nc1cccc2ccccc12
inactive: [1] | [5] | [6] | [4]

O=[N+]([O-])c1ccc2[nH]ncc2c1
inactive: [1] | [5] | [6] | [3] | [4]

NC(=O)c1ccncc1
inactive: [1] | [5] | [6] | [4]
